# Screening data as filed in PubChem BioAssay.
# In the library only some 1% were active in any assay of this set; here they are far more common.
# TNF death inh = TNF-alpha cell death inhibition in Jurkat FADD-/- cells; Jurkat FADD-/- TNF necroptosis rescue, ATP luminescence, 24 h; 0 = TNF only, 100 = no-TNF cells; activation (protection from cell death), % at 10 µM; hit rate 0.068% among 220,000;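 active = activation, meaning protection from cell death, of at least 50% relative to plate controls; inactive = activation below 50%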;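 note: necroptosis triggered by 40 ng/mL TNF-alpha added together with compound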
# S1P4 antagonist = human S1P4 receptor antagonism. O95977. AID 1510. inhibition, % at 4.98 µM. hit rate 0.26% among 220,000. S1P4-expressing cells, antagonist mode, reporter read-out; in the data active = inhibition above about 29%;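 note: 0% = wells stimulated with agonist and 100% = vehicle wells without agonist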
# Target sequence (O95977 whole entry, looked up): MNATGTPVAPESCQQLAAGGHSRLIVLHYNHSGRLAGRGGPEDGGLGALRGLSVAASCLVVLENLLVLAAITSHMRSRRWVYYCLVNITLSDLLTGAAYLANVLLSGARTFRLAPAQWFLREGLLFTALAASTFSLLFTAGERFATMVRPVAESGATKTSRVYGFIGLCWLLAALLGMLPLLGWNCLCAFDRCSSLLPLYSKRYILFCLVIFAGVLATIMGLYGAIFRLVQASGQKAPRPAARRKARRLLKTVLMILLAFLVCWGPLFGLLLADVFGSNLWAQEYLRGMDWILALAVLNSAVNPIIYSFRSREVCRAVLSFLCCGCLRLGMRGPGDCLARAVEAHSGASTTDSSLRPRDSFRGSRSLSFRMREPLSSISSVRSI
# HSV replic up = increases HSV replication in cells. maximum fold increase. HSV replication augmentation in cells, fold increase. hit rate 0.005% among 220,000; in the data active = maximum fold increase above about 1.5; tested in PC3 cells
# L929 necroptosis = blocks zVAD induced death of L929 cells | L929 zVAD necroptosis rescue, ATP luminescence, 24 h; with zVAD 60 µM | viability rescue, % at 10 µM | hit rate 0.38% among 220,000 | AID 1377;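 active = activation, scaled between plate controls, above about 75%, limit read from the data; inactive = activation under that limit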;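 note: 0% = zVAD with DMSO and 100% = DMSO alone without zVAD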
# Hsp70 activator = Hsp70 transcriptional activation, primary screen. HeLa Hsp70 promoter luciferase reporter, luminescence; scaled: vehicle 0, proteasome-inhibitor control 100%. activation, % at 10 µM. hit rate 0.04% among 200,000. AID 1203;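 active = activation above the mean across all tested compounds plus 3 SD, cutoff set per campaign, cut at about 5.5% in these data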;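 note: 100% = MG132 at 30 µM as the positive control and 0% = DMSO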
# S1P4 ag = agonists of human S1P4 receptor; activation, % at 4.98 µM; O95977; AID 1509; S1P4-expressing cell line, agonist reporter assay; hit rate 0.35% among 220,000; in the data active = activation above about 11%;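 note: 0% = DMSO vehicle and 100% = reference agonist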
# zVAD necrop conf = confirmed blocker of zVAD induced death in L929 cells. shares compounds with L929 necroptosis. L929 zVAD-induced necroptosis rescue, ATP luminescence, 24 h. activation (protection from necroptosis), % at 10 µM. hit rate 16% among 760;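 active = mean protection from necroptosis of at least 50% over duplicate tests; inactive = mean protection below 50%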;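 note: 0% = cells with zVAD alone and 100% = vehicle cells without zVAD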
# The depositor's hits bear a star; i = inactive; . = no result shown.
SMILES,TNF death inh,S1P4 antagonist,HSV replic up,L929 necroptosis,Hsp70 activator,S1P4 ag,zVAD necrop conf
CCn1c2ccccc2c(=O)c2ccccc21,0.4,-4.4,i,79.6*,-0.2,10.0,2.3
Nc1ccc(C(=O)Nc2nccs2)cc1,20.6,-16.9,i,80.6*,0.2,-0.1,39.9
CC(=O)Nc1ccc(Sc2ncccc2C(=O)Nc2ccc(OC(F)(F)F)cc2)cn1,-11.2,-16.0,i,79.5*,-0.2,-0.6,77.0*
COc1ccc(-n2cnc3cc(NCc4ccccn4)ccc32)cc1,0.3,8.9,i,77.6*,0.0,0.3,66.0*
O=C(O)c1ccccc1C(=O)Nc1ccccn1,-0.7,-5.1,i,0.5,-0.4,-0.7,.
COc1ccc2nc(NC(=O)C3CCN(S(=O)(=O)c4cccs4)CC3)sc2c1,-0.3,-13.3,i,78.6*,-0.5,1.6,30.6
N/C(=N\NC(=O)Nc1ccc(Cl)cc1)c1ccccn1,0.9,-3.4,i,81.1*,.,0.1,2.9
COC(=O)c1sccc1NC(=S)Nc1cc(C)ccc1OC,-2.1,-27.4,i,-0.3,-0.2,0.9,.
O=C1CSc2ccc(C(=O)NCC(c3ccco3)N3CCCCC3)cc2N1 (stereo not drawn),0.1,-13.2,i,4.2,-0.2,0.5,.
O=c1oc2ccccc2nc1/C=C(O)/C=C/c1ccc(F)cc1,10.6,-7.1,i,13.7,0.1,-0.4,.
C=CCOC(=O)C1=C(C)NC(SCC(=O)Nc2nccs2)=C(C#N)C1c1cccs1 (stereo not drawn),12.1,-22.8,i,87.5*,-0.3,1.2,66.1*
CCOC1(C)OCC(=O)[C@]2(CCC3C4CCC5=CC(=O)C=CC5(C)C4C(=O)CC32C)O1 (stereo partly drawn),1.4,-17.7,i,0.5,-0.3,0.9,.
COc1cc([N+](=O)[O-])ccc1NC(=O)COC(=O)c1ccc(NC(N)=O)cc1,2.6,8.7,i,78.4*,.,-0.6,38.7
Cc1ccc(NC(=O)CSc2nnc(CNC(=O)c3cccs3)o2)cc1,0.2,-4.2,i,1.8,-0.2,0.5,.
O=C(/C(=C/c1ccc(Cl)cc1)c1nc2ccccc2[nH]1)c1ccccc1,-19.4,14.8,i,107.4*,4.7,-0.2,38.6
CCN1C(=O)/C(=C2/Sc3ccccc3N2CC)S/C1=N\c1ncn[nH]1,-3.2,8.4,i,81.9*,-0.2,-1.0,4.5
CN(c1ccc(C(=O)Nc2nccs2)cc1)S(=O)(=O)c1ccccc1,48.7,-6.2,i,88.6*,-0.1,3.2,85.9*
NC(=O)C(C(=O)/C=C/c1ccc(Cl)cc1)=C1SCCS1,13.3,-14.8,i,81.8*,.,0.9,1.1
COc1ccc2nc(NC(=O)CCc3cc(OC)c(OC)c(OC)c3)sc2c1,6.0,-17.6,i,87.7*,-0.2,-3.3,4.1
O=C1CCC(CCC(=O)N2CCCC(C(=O)c3cccc(C(F)(F)F)c3)C2)=NN1 (stereo not drawn),1.3,-8.3,i,-0.4,0.1,1.7,.
Nc1ccccc1Nc1cc(-c2ccccc2)nn1-c1ccccc1,0.9,-6.5,i,-0.1,-0.1,3.1,.
CCC(C)/C(C)=N/NC(=O)c1ccc(COc2ccc(Cl)c(C)c2)cc1 (stereo not drawn),2.6,-0.6,i,0.0,0.4,0.2,.
COc1ccc(CNc2ncnc3cc(Cl)ccc23)cc1OC,1.5,-0.6,i,0.8,-0.2,-0.5,.
CCOc1ccc(C(=O)NCC(C)C)cc1,0.4,-8.9,i,-0.6,-0.3,0.9,.
COc1ccc(NC(=O)c2cc(-c3cccnc3)nc3c(C)c(C)ccc23)c(OC)c1,-15.9,-1.3,i,0.1,0.3,0.6,.
SMILES,TNF death inh,S1P4 antagonist,HSV replic up,L929 necroptosis,Hsp70 activator,S1P4 ag,zVAD necrop conf
Cc1cccc2cc3c(NC(=O)C(C)C)nn(C)c3nc12,1.4,7.4,i,0.9,-0.1,0.4,.
Cc1c(Cl)cccc1NC(=O)Nc1cc(C(C)(C)C)nn1C,10.2,14.9,i,81.4*,.,-0.1,31.1
Nc1ccccc1Nc1cc(-c2ccccc2)[nH]n1,-12.5,-11.4,.,91.4*,-0.2,0.0,88.7*
Cc1csc(SCC(=O)NC(=O)NC(C)(C)C)n1,24.2,-8.6,i,9.1,-0.2,-0.9,.
Cc1cccc2sc(NNC(=O)C3COc4ccccc4O3)nc12 (stereo not drawn),1.8,2.7,i,3.1,-0.2,0.8,.
NS(=O)(=O)c1ccc(NC(=O)COc2ncnc3sccc23)cc1,1.6,-6.1,i,0.1,.,1.0,.
CCN(CC#CCC1(O)c2ccccc2-c2ccccc21)C(C)C,-0.6,0.8,.,-0.4,-0.2,-2.4,.
CN(C1CCCCC1)S(=O)(=O)c1ccc(-c2ccccn2)s1,3.0,3.6,i,1.1,.,-1.3,.
Cc1ccc(-n2c(C)cc(/C=N/NC(=O)c3ccncc3)c2C)c(C)c1,-7.1,-14.8,i,0.7,-0.1,1.3,.
Cc1ccc2nc(NC(=O)C3CCN(S(=O)(=O)c4cccnc4)CC3)sc2c1,-1.9,4.6,i,79.9*,-0.3,-1.6,4.7
N#C/C(=C\C=C\c1ccccc1[N+](=O)[O-])C(=O)NC1CCCCC1,-1.7,-10.0,i,75.4*,1.4,0.3,0.1
CCC(=O)Nc1nc2cc(OC)ccc2s1,-2.5,8.9,i,88.3*,0.3,-0.4,29.1
Nc1ccccc1C(=O)Nc1nccs1,8.6,4.5,i,91.0*,0.1,1.2,11.1
c1ccc(-n2cnc3cc(NCc4cccs4)ccc32)cc1,-6.5,-3.7,i,84.8*,-0.2,-1.9,45.2
COc1cc(/C=C/C(=O)c2ccc(NS(=O)(=O)c3ccc(C)cc3)cc2)cc(OC)c1O,0.7,1.5,.,102.8*,0.2,-0.2,6.4
O=C(NCc1ccccc1)C(c1cccnc1)N(Cc1ccco1)C(=O)c1ccccn1 (stereo not drawn),-2.9,-6.4,i,-0.1,-0.3,0.4,.
CCc1ccc(NC(=O)Nc2ccc3c(c2)N(C)C(=O)CS3)cc1,-2.1,-17.3,i,99.1*,-0.2,-1.8,47.1
O=C(c1cc(COc2ccc3ncccc3c2)on1)N1CCC(O)CC1,-1.6,-10.4,.,0.8,0.0,0.1,.
COc1cc(OC)cc(-c2cc(NC(C)=O)n[nH]2)c1,-0.1,1.9,i,42.8,-0.3,-1.0,.
CCC(=O)Nc1ccc2c(c1)ncn2-c1ccc(OC)cc1,2.9,-4.5,i,80.5*,0.2,2.0,46.8
COc1cc(/C=N/Nc2nc3ccccc3[nH]c2=O)ccc1O,-2.5,2.5,i,78.5*,0.0,0.3,14.8
O=C1N=C2N(CCN3CCCCC3)c3ccccc3N2/C1=C\c1ccc([N+](=O)[O-])o1,-14.4,1.2,i,75.4*,0.0,3.1,0.5
O=C(Nc1nccs1)c1ccc(N2C(=O)[C@@H]3[C@H](C2=O)[C@H]2C=C[C@@H]3C2)cc1,17.2,0.1,i,79.4*,.,1.9,2.2
O=C(Nc1ccc(NC(=S)NC(=O)C(c2ccccc2)c2ccccc2)cc1)c1ccccc1,-8.8,-8.3,i,77.8*,-0.4,1.1,37.9
